High-throughput results from PubChem BioAssay.
FUS yeast rescue = FUS proteinopathy suppression in yeast | S. cerevisiae FUS-expressing, growth rescue, OD600, 24 h | Potency, µM (highest dose often 76.6 µM), most hits filed as activators | 390,000 tested, 0.24% active | AID 1347120;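 note: plate controls were DMSO vehicle for no effect and reference control for full effect; nearly all actives have a fitted effect of over 55% in size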
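Quantitative HTS measuring growth restoration of FUS-toxic yeast. Galactose-induced cells (OD 0.005) were exposed 24hr at 30C to compounds at several concentrations, then absorbance at 600 nm was recorded.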
TDP43 rescue = TDP-43 toxicity inhibition in yeast; TDP-43 expressing yeast growth rescue, BacTiter-Glo, 24 h; Potency, µM (highest dose often 46.1 µM), for inactives: top-dose growth rescue (activation), most hits filed as activators; 410,000 tested, 1.8% active; AID 652104; note: % of control where 0% means no effect; nearly all actives have a fitted effect of over 50% in size
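Readout is BacTiter-Glo luminescence of cell growth, so inhibitors register as activators. TDP-43-expressing yeast at OD600=0.02 in galactose medium, after raffinose pregrowth to mid-log, were incubated with compound for 24 hr at 30 deg C.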
aSyn yeast inh = alpha-synuclein toxicity inhibition in yeast; Potency, µM (top dose mostly 46.1 µM), for the others: top-dose growth rescue (activation), usual class: activators; AID 652106; 370,000 tested, 0.14% active; Yeast expressing alpha-synuclein, growth rescue, BacTiter-Glo, 24 h; note: % of control where 0% means no effect; nearly all actives have a fitted effect of over 65% in size
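Screening used galactose-induced yeast with toxic alpha-synuclein levels, exposed to compound for 24 hr at 30 deg C. Cell growth, read with BacTiter-Glo luminescence, gave the measured signal.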
Abeta rescue = compounds reversing amyloid beta toxicity in yeast; 410,000 tested, 0.063% active; Potency, µM (top dose mostly 46.1 µM), actives largely listed as activators; yeast expressing A-beta42, growth rescue, OD600, 48 h; response scale: 0% DMSO, 100% iron-clioquinol control; note: nearly all actives have a fitted effect of over 55% in size
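Yeast growth medium received pinned compounds, then yeast cells expressing toxic A-beta were added; plates incubated at 30 C for 48 hr. Growth read as absorbance at 600 nm, normalized to DMSO and equimolar FeCl3 plus clioquinol controls.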
The depositor's hits bear a star; i = inactive; ? = inconclusive; . = no result given; [ ] = another dose, or the depositor's remark. Most compounds without a hit are left out; they make up all but 2.1% or so of the library. Calls come from the whole dose curve; as a rule, active = well fitted curve in the direction sought with a large enough effect; inconclusive = small, poorly fitted or top-dose-only effect, or another doubt; inactive = no such curve, though single readings can be large; an effect the other way counts as inactive or inconclusive. Potency is the fitted concentration of half-maximal effect.

SMILES	FUS yeast rescue	TDP43 rescue	aSyn yeast inh	Abeta rescue
Cc1ccc(S(=O)(=O)N2CCOCC2)cc1NC(=O)COC(=O)CCc1c[nH]c2ccccc12	.	-6%	-3%	i
O=C(C1COc2ccccc2O1)N1CCN(c2ccccc2)CC1 (configuration not stated)	i	25µM*	1%	?
COCCC(=O)N1CCC(Oc2ccc(C(=O)N3C[C@@H](C)O[C@@H](C)C3)cc2)CC1	.	-9%	-8%	i
COc1ccccc1N1CCN(CCN2C(=O)CC(=C3c4ccccc4-c4ccccc43)C2=O)CC1	16µM*	3%	-12%	i
Cc1ccc(-c2cc(C(=O)NC3=NCCS3)c3ccccc3n2)cc1C	?	?	-35%	i
COc1ccc(C2=CC(c3cc(Br)ccc3F)n3c(nc4ccccc43)N2)cc1 (configuration not stated)	i	?	.	i
COC(=O)C1=CN(C(C)C)C=C(C(=O)OC)C1c1cccc(OC)c1	.	27%	-1%	i
COc1ccccc1C(=O)Nc1cccc2cccnc12	i	3.2µM*	9%	i
Cc1ccc(-c2nc3sc(CCNC(=O)c4ccco4)c(C)n3n2)cc1	i	20µM*	.	i
CN1C(=O)C2(N=c3ccccc3=N2)c2ccccc21	i	11µM*	15%	i
COC(=O)[C@]12C[C@H](CC(=O)N3CCCC3)C(=O)N(Cc3ccc4c(c3)OCO4)C1=C[C@H](C(C)C)O[C@@H]2C1CC1	i	.	.	.
CN(CC(=O)Nc1c(Cl)cccc1Cl)C(=O)c1ccccc1SCC(=O)N1CCCC1	i	6%	2%	i
CSc1ccc(-c2sc(Nc3cccc4ccccc34)n[n+]2-c2ccccc2)cc1	?	11%	15%	i
CCOc1ccccc1NC(=O)N1CCC(c2nc3ccc(C)cc3[nH]2)CC1	i	-28%	-1%	i
C=CCNc1nc(Cl)nc(Nc2ccc(OC)cc2)n1	i	6%	1%	i
Cc1cc(Cl)ccc1OCC(=O)N1CCCN(C(=O)COc2ccc(Cl)cc2C)CC1	.	25µM*	?	i
COc1cc(C(C(=O)NC2CCCCC2)N(C(=O)Cc2c[nH]c3ccccc23)c2ccccc2C)cc(OC)c1OC (configuration not stated)	22µM*	14%	4%	i
Cc1ccccc1NCc1cccn1-c1nnc(N2CCOCC2)s1	i	-2%	13µM*	i
COC(=O)c1ccn(CSc2cc(Cl)ccc2Cl)n1	i	13µM*	-6%	i
CC(C)N(N=Nc1ccc([N+](=O)[O-])cc1)C(C)C	i	1%	-11%	i
NC(=O)[C@H](Cc1cc2ccccc2s1)NC(=O)[C@@H]1CC2(CC(c3cccc(NC(=O)[C@@H]4CCC(=O)N4)c3)=NO2)CN1C(=O)/C=C/c1c(F)cccc1Cl (some centres not stated)	?	10%	-8%	i
Cn1c(C(=O)OC(C(=O)NCc2ccco2)c2ccncc2)cc2sccc21 (configuration not stated)	i	24%	4%	i
Cc1ccc(OCc2ccccc2Br)c([N+](=O)[O-])n1	i	10µM*	1%	i
CCOC(=O)N/N=C\c1ccc([N+](=O)[O-])o1	i	11%	2%	i
COCCNC(=O)C1(C)CCN(C(=O)c2cc(-c3ccccc3)cs2)C1 (configuration not stated)	i	15%	-7%	i
SMILES	FUS yeast rescue	TDP43 rescue	aSyn yeast inh	Abeta rescue
COc1ccc(-n2nnc3c(=O)n(CC(=O)N4CCC(C)CC4)cnc32)cc1	i	8%	0%	i
CSc1ccc(CC2C(=O)Nc3ccccc32)cc1 (configuration not stated)	i	13µM*	.	i
O=c1[nH][nH]c2c1[C@H](c1ccc(Cl)cc1)O[C@H](C1CC1)C2	i	11µM*	1%	i
O=C(O)CC(SCC(=O)Nc1ccccc1)C(=O)O (configuration not stated)	i	-2%	1%	i
COCCNC(=O)c1ccccc1NS(=O)(=O)c1ccc(Br)s1	i	-22%	2%	i
C=CCc1ccccc1OCC(O)CN1C(=O)c2ccccc2C1=O (configuration not stated)	i	11µM*	17%	i
CCC1(c2ccc(F)cc2)NC(=O)N(CC(=O)Nc2ccccc2C)C1=O (configuration not stated)	i	7%	0%	i
COc1ccccc1CNS(=O)(=O)c1ccc(Br)s1	i	13µM*	10%	i
Cc1cccc(CS(=O)(=O)c2ncc(Cl)c(C(=O)NCc3ccccc3)n2)c1	i	7.9µM*	19%	i
O=C(O)/C=C/C(=O)Nc1ccc(Oc2ccccc2)cc1	i	?	-3%	i
Cc1cc(OCCSc2nnc(-c3cccs3)n2C)ccc1Cl	i	?	-1%	i
COc1ccccc1-c1cc2nc(NCCOc3ccccc3)ccn2n1	i	25µM*	14%	i
COC(=O)[C@]12CCCCC=C1N(CCc1ccc(OC)c(OC)c1)C(=O)[C@H](CC(=O)NCCCCc1ccccc1)C2	8.9µM*	8%	3%	i
CCOc1ccc(N=C2SC(C(=O)Nc3ccccc3C#N)C(N)=C2C(=O)Nc2ccc(Cl)cc2)cc1 (configuration not stated)	35µM*	25%	14%	i
O=c1[nH][nH]c2c1[C@H](c1ccc(F)cc1)O[C@H](C1CCCCC1)C2	?	32µM*	1%	i
N/C(=N\OC(=O)c1ccccc1)c1ccccn1	i	-20%[0.397 µM]	-34%	i
COc1ccc2nc(N3CCCCC3)c(C#N)cc2c1	i	13µM*	4%	i
O=C1CN(C(=O)c2ccc(S(=O)(=O)N3CCCCC3)cc2)C(c2ccc(F)cc2)c2cc(Br)ccc2N1 (configuration not stated)	18µM*	10%	.	i
Cc1ccc(NC(=O)c2ccc(C)c(S(=O)(=O)N3CCCCCC3)c2)cc1	i	18µM*	0%	i
CCOC(=O)N/N=C/c1cn(CCCOc2ccc(C)cc2)c2ccccc12	.	?	-4%	i
O=c1cc(CNc2cc(C(F)(F)F)cc(C(F)(F)F)c2)nc2sccn12	.	18µM*	-10%	i
Nc1nc(Cl)cc(N2CCC(c3cc(-c4ccc(Cl)cc4Cl)n[nH]3)CC2)n1	13µM*	-51%	17%	i
COC(=O)C1=C(C)N(C)C(C)=C(C(=O)OC)C1c1ccc(C(=O)OC)cc1	i	13%	6%	i
CC1(C(=O)Nc2nc3ccccc3s2)CC1(Br)Br (configuration not stated)	i	10µM*	8%	?
CC(C)N(Cc1ccccc1)C(=S)NC(=O)C1(C)CC1(Cl)Cl (configuration not stated)	i	35µM*	0%	?
SMILES	FUS yeast rescue	TDP43 rescue	aSyn yeast inh	Abeta rescue
C=CCN(c1ccc(Br)cc1C(=O)OC)S(C)(=O)=O	i	-14%	0%	i
Fc1ccc(CNc2ncnc3nc[nH]c23)cc1	.	.	-4%	.
O=C(NCc1ccccc1Cl)c1ccc2c(c1)OCO2	i	?	11%	i
COc1cccc(C(=O)/C=C/c2ccc(OCC#N)c(OC)c2)c1	i	20µM*	?	i
O=C1C2C(C(=O)N1/N=C/c1ccc([N+](=O)[O-])o1)C1C=CC2C12CC2 (configuration not stated)	.	18µM*	26%	i
COc1ccc(CCC(C)NCc2ccc(C(F)(F)F)cc2)cc1 (configuration not stated)	i	-1%	1%	i
CCN(CC)CCSc1nnc2c3cc(F)ccc3n(C)c2n1	i	-15%	.	i
